Test [1] deals with Schistosoma mansoni schistosomula (LE). Kind of test: XTT viability relative to DMSO control; higher = more viable (less active). The conditions noted are these: 72 h; 10 µM. The procedure:
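XTT/PMS was then added for a further 24 h (72 h total) and A450 was read. % viability = (sample - heat-killed control)/(DMSO control - heat-killed control) x 100, from duplicate wells in two independent experiments.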
Background: Tetrazolium assays rely on reduction of a dye to a coloured formazan, in cell work by metabolically active cells.

Test [2] concerns Schistosoma mansoni schistosomula (NMRI). Nature of the test: phenotypic severity score (0-4); higher = more antischistosomal effect, active = 2 or more. The conditions noted are these: 10 µM.
The test system of test [3] is Schistosoma mansoni schistosomula (Liberian). Nature of the test: drug effect (1 - score/DMSO control score) (fraction); higher = more antischistosomal effect, active = 0.5 or more; extreme values may be limits of the assay. The conditions noted are these: 10 µM. In short, it runs like this: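 A plate was valid only if its 0.1% DMSO wells averaged a score of at least 2. Those wells ran beside duplicate wells in which 50 Liberian-strain Schistosoma mansoni schistosomula each, transformed mechanically from cercariae and pre-incubated at least 12 h, met 10 µM compound in Medium 199 with 5% FCS at 37 °C, 5% CO2. Scoring was visual at 10× at 24, 48 and 72 h, from 3 (normal) to 0 (dead) in quarter-point steps. Drug effect was derived from the mean test-well score against the mean DMSO-well score, with negatives set to zero.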

Bounds are passed on as bounds.
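For phenotypic severity score (0-4) in this document: visual microscopic scoring of shape, motility and density changes versus 0.5% DMSO solvent controls, one point per descriptor, degeneracy or death scored 4, mean of duplicate wells.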

As for `CNc1nnc(Sc2cnn(-c3ccccc3)c(=O)c2Cl)s1`, in test [1], the XTT viability is -5.83%. The phenotypic severity score in test [2] (24 h), in test [2] (48 h) and in test [2] (72 h) was 4 (active) in each case. Further, the drug effect in test [3] (24 h), in test [3] (48 h) and in test [3] (72 h) was 1 (active) throughout.

As to `N=C(N)c1ccc(OCCCCCOc2ccc(C(=N)N)cc2)cc1`, in test [1], the XTT viability amounted to 81.9%. For the same molecule, the phenotypic severity score in test [2] (24 h), in test [2] (48 h) and in test [2] (72 h) was 0 (inactive) each time. Further, the drug effect in test [3] (24 h), in test [3] (48 h) and in test [3] (72 h) was < 0 (inactive) in each case.

For `CCOc1ccccc1C(=O)Nc1cccc(-c2nc3ncccn3c2C)c1`, the XTT viability in test [1] was determined as 107%. Also, the phenotypic severity score in test [2] (24 h), in test [2] (48 h) and in test [2] (72 h) was 0 (inactive) throughout. Further, the drug effect was 0.0811 (inactive) in test [3] (24 h), 0.389 (inactive) in test [3] (48 h) and 0.625 (active) in test [3] (72 h).

For the molecule `O=C(Nc1ccc(N2CCNCC2)cc1)c1ccn2ncc(-c3cccc(Cl)c3)c2n1`, the XTT viability in test [1] worked out at 7.7%. Also, the figures for the phenotypic severity score in test [2] (24 h), in test [2] (48 h) and in test [2] (72 h) were 2 (active), 4 (active) and 4 (active), respectively. The drug effect is 0.73 (active) in test [3] (24 h), 0.778 (active) in test [3] (48 h) and 0.938 (active) in test [3] (72 h).

Turning to `CC1CCCCN1C(=O)NCCc1coc(-c2ccc(F)cc2)n1` (stereo not given), in test [1], the XTT viability amounted to 131%. Also, the phenotypic severity score in test [2] (24 h) was 1 (inactive); in test [2] (48 h), 0 (inactive); in test [2] (72 h), 0 (inactive). Moreover, the drug effect in test [3] (24 h) is 0.0909 (inactive); in test [3] (48 h) it was 0.25 (inactive); in test [3] (72 h) it was 0.236 (inactive).

For the molecule `CN1CCN(c2nccc3nc(-c4ccc(F)c(F)c4)[nH]c23)CC1`, the XTT viability in test [1] was 110%. For the same molecule, the phenotypic severity score in test [2] (24 h), in test [2] (48 h) and in test [2] (72 h) was 0 (inactive) each time. For the same molecule, the results for the drug effect in test [3] (24 h), in test [3] (48 h) and in test [3] (72 h) were < 0 (inactive), 0.1 (inactive) and 0.167 (inactive), respectively.

On to `COc1ccc(Cl)cc1NC(=O)CN(C)C(=O)c1cnn(-c2ccccc2)n1`, for which, in test [1], the XTT viability was determined as 78.4%. Further, the phenotypic severity score in test [2] (24 h), in test [2] (48 h) and in test [2] (72 h) was 0 (inactive) each time. The drug effect was 0.2 (inactive) in test [3] (24 h), 0.351 (inactive) in test [3] (48 h) and 0.389 (inactive) in test [3] (72 h).

Take `CC(C)(C)c1ccc(N[C@@H]2CCCC[C@H]2NC(=O)c2ccco2)cc1`: the XTT viability in test [1] is 117%. The phenotypic severity score in test [2] (24 h), in test [2] (48 h) and in test [2] (72 h) was 0 (inactive) in each case. In addition, the drug effect was < 0 (inactive) in test [3] (24 h), < 0 (inactive) in test [3] (48 h) and 0.111 (inactive) in test [3] (72 h).

Turning to `Nc1ncc(-c2cn[nH]c2)cc1-c1nc2cc(Cl)cnc2[nH]1`, in test [1], the XTT viability was 94.4%. Moreover, the phenotypic severity score in test [2] (24 h), in test [2] (48 h) and in test [2] (72 h) was 0 (inactive) in each case. For the same molecule, the drug effect was < 0 (inactive) in test [3] (24 h), < 0 (inactive) in test [3] (48 h) and 0.0556 (inactive) in test [3] (72 h).

Regarding `COc1cc(C2=NCCN2)cc2cc(-c3ccc(C4=NCCN4)cc3)oc12`, the XTT viability in test [1] turned out to be 4.86%. Further, the phenotypic severity score in test [2] (24 h), in test [2] (48 h) and in test [2] (72 h) was 0 (inactive) each time. Further, the drug effect in test [3] (24 h) is 0.1 (inactive); in test [3] (48 h) it was 0.027 (inactive); in test [3] (72 h), 0.0303 (inactive).

In the case of `COc1ccc(S(=O)(=O)Nc2ccc(CN3CCN(C(=O)c4cccc(C#N)c4)CC3)cc2)cc1`, the XTT viability in test [1] came out at 144%. Besides, the phenotypic severity score in test [2] (24 h) is 0 (inactive); in test [2] (48 h) it was 0 (inactive); in test [2] (72 h) it was 1 (inactive). Moreover, the drug effect was 0.1 (inactive) in test [3] (24 h), 0.111 (inactive) in test [3] (48 h) and 0.188 (inactive) in test [3] (72 h).

For the molecule `Nc1nccc2ccc(Oc3ccncc3)cc12`, in test [1], the XTT viability was determined as 152%. Also, the phenotypic severity score in test [2] (24 h), in test [2] (48 h) and in test [2] (72 h) was 0 (inactive) throughout. Moreover, the drug effect in test [3] (24 h) is 0.1 (inactive); in test [3] (48 h), 0.222 (inactive); in test [3] (72 h), 0.375 (inactive).

As for `O=[N+]([O-])c1cn2c(n1)OC[C@@H](OCc1ccc(OC(F)(F)F)cc1)C2`, the XTT viability in test [1] came to 158%. The phenotypic severity score in test [2] (24 h), in test [2] (48 h) and in test [2] (72 h) was 0 (inactive) in each case. In addition, the drug effect is 0.2 (inactive) in test [3] (24 h), 0.167 (inactive) in test [3] (48 h) and 0.312 (inactive) in test [3] (72 h).

On to `CCCn1c(NC(=O)c2ccc3ccccc3n2)nc2ccccc21`, for which the XTT viability in test [1] was determined as 5.68%. The phenotypic severity score in test [2] (24 h) was 1 (inactive); in test [2] (48 h), 0 (inactive); in test [2] (72 h) it was 0 (inactive). Further, the drug effect in test [3] (24 h) is 0.2 (inactive); in test [3] (48 h) it was 0.278 (inactive); in test [3] (72 h), 0.312 (inactive).

`FC(F)(F)c1cc(NCCc2ccccc2)nc(-c2ccccn2)n1`: the XTT viability in test [1] was 58.7%. The results for the phenotypic severity score in test [2] (24 h), in test [2] (48 h) and in test [2] (72 h) were 1 (inactive), 2 (active) and 4 (active), respectively. Further, the figures for the drug effect in test [3] (24 h), in test [3] (48 h) and in test [3] (72 h) were 0.05 (inactive), 0.514 (active) and 0.394 (inactive), respectively.

For `c1cncc(NCc2ccc(-c3cc4ccncc4cc3OC3CCNCC3)s2)c1`, in test [1], the XTT viability amounted to 14.8%. The phenotypic severity score is 3 (active) in test [2] (24 h), 3 (active) in test [2] (48 h) and 4 (active) in test [2] (72 h). Further, the drug effect in test [3] (24 h) is 0.136 (inactive); in test [3] (48 h), 0.45 (inactive); in test [3] (72 h), 0.556 (active).

With `Cc1ccccc1C(=O)N1N=C(Nc2ccccc2)SC1(C)C`, the XTT viability in test [1] was determined as 88.7%. The phenotypic severity score in test [2] (24 h) is 1 (inactive); in test [2] (48 h) it was 2 (active); in test [2] (72 h), 0 (inactive). Further, the results for the drug effect in test [3] (24 h), in test [3] (48 h) and in test [3] (72 h) were 0.0455 (inactive), 0.1 (inactive) and 0.158 (inactive), respectively.

As for `CCNC(=O)C(C)Nc1nc(-c2cccnc2)nc2sc(C)c(C)c12` (stereo not given), the XTT viability in test [1] amounted to 81.9%. In addition, the phenotypic severity score in test [2] (24 h), in test [2] (48 h) and in test [2] (72 h) was 0 (inactive) throughout. In addition, the drug effect was < 0 (inactive) in test [3] (24 h), < 0 (inactive) in test [3] (48 h) and 0.111 (inactive) in test [3] (72 h).

For the molecule `OCc1ccc(-c2cncc(Nc3cccc(Cl)c3)c2)cc1`, in test [1], the XTT viability was 99.5%. Moreover, the phenotypic severity score in test [2] (24 h), in test [2] (48 h) and in test [2] (72 h) was 0 (inactive) each time. Further, the drug effect in test [3] (24 h) was 0.1 (inactive); in test [3] (48 h), 0.0811 (inactive); in test [3] (72 h), 0.152 (inactive).

For the molecule `CC(C)(C)OC(=O)N1CCN(c2nccc(-c3ccc(-c4ccc(Cl)cc4)s3)n2)CC1`, the XTT viability in test [1] was 93.7%. Besides, the phenotypic severity score in test [2] (24 h), in test [2] (48 h) and in test [2] (72 h) was 0 (inactive) in each case. Further, the drug effect was 0.182 (inactive) in test [3] (24 h), 0.15 (inactive) in test [3] (48 h) and 0.182 (inactive) in test [3] (72 h).
